These results are taken from PubChem BioAssay (Tox21).

A short description of assay [1]: qHTS assay to identify small molecule antagonists of the estrogen related receptor (ERR) signaling pathway from Tox21 library - cell viability counter screen (AID 1224834). Further: nearly all actives have a fitted effect of over 30% in size. Further: potency means the concentration at half of the fitted maximal effect. A digest of the protocol: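 In this quantitative HTS format, ERR cells receive compounds in DMSO and are incubated for 17.5 h at 37 C. Live-cell protease activity is then detected with CellTiter-Fluor.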

For assay [2], the target named is Luciferin 4-monooxygenase (Photinus pyralis) (UniProt P08659). In words: qHTS assay to identify small molecule inhibitors of firefly luciferase (AID 1224835). Further: nearly all actives have a fitted effect of over 25% in size. Further: potency means the concentration at half of the fitted maximal effect. In short, it runs like this: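 Quantitative HTS format; KM concentrations of both substrates. Purified P. pyralis FLuc activity quantified from luminescence images.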
Sequence of Luciferin 4-monooxygenase (Photinus pyralis) (P08659 whole entry, looked up): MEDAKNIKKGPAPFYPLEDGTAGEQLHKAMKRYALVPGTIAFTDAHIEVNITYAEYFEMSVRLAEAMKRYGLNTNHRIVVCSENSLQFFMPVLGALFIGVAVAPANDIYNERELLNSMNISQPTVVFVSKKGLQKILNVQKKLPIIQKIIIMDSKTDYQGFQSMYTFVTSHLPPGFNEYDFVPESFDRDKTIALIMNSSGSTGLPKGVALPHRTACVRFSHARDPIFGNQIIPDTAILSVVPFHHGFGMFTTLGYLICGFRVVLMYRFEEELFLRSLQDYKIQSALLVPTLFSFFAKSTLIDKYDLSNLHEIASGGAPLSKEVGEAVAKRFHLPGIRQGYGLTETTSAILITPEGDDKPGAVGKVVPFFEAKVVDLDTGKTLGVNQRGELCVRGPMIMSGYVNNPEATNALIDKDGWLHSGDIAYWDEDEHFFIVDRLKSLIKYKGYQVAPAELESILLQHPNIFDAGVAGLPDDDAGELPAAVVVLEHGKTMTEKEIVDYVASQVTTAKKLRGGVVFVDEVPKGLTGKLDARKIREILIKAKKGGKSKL
Assay [3] can be described thus: qHTS assay to identify small molecule agonists of the constitutive androstane receptor (CAR) signaling pathway - cell viability counter screen (AID 1224836). Further: series mostly up to about 92 µM; nearly all actives have a fitted effect of over 45% in size. In short, it runs like this:
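HepG2 cells stably carrying hCAR and a CYP2B6-2.2kb reporter were plated 4 h, then given compounds at 15 concentrations plus PK11195 (final 0.75 uM). After 23 h at 37 C, viability was read by CellTiter-Fluor fluorescence.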

The nature of assay [4]: qHTS assay to identify small molecule antagonists of the constitutive androstane receptor (CAR) signaling pathway - cell viability counter screen (AID 1224837). Further: series mostly up to about 92 µM; nearly all actives have a fitted effect of over 45% in size. In short, it runs like this: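 In quantitative HTS format, compounds at 15 concentrations were applied to HepG2 cells double-transfected with hCAR and CYP2B6-2.2kb under 50 nM CITCO stimulation; live-cell protease activity was read after 23 hr via CellTiter-Fluor.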

In assay [5] the target is Nuclear receptor subfamily 1 group I member 3 (Homo sapiens) (UniProt Q14994). In words: qHTS assay to identify small molecule antagonists of the constitutive androstane receptor (CAR) signaling pathway (AID 1224838). Further: nearly all actives have a fitted effect of over 40% in size. In short, it runs like this: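 CITCO-stimulated (50 nM final) HepG2 cells stably transfected with hCAR and CYP2B6-2.2kb luciferase were exposed to compounds at 15 concentrations for 24 h at 37 C/5% CO2. A luciferase reagent was added and luminescence recorded after 30 min.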
Sequence of Nuclear receptor subfamily 1 group I member 3 (Homo sapiens) (Q14994 whole entry, looked up): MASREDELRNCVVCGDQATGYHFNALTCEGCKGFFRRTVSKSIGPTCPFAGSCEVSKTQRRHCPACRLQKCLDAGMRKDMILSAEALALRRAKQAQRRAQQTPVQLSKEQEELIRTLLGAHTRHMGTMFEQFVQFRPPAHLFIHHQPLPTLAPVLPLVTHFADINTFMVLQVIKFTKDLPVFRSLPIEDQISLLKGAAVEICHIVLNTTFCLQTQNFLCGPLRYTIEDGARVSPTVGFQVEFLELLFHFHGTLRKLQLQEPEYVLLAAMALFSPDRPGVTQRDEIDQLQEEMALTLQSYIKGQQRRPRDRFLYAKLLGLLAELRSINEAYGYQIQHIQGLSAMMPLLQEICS

For assay [6] the target is unchanged. As to the kind of experiment: qHTS assay to identify small molecule agonists of the constitutive androstane receptor (CAR) signaling pathway (AID 1224839). Further: nearly all actives have a fitted effect of over 15% in size. Further: potency means the concentration at half of the fitted maximal effect. On activation: series mostly up to about 92 µM. In short, it runs like this: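 HepG2 cells stably expressing hCAR and a CYP2B6-2.2kb luciferase reporter were treated with compounds at 15 concentrations plus 0.75 uM PK11195 (final) for 24 h at 37 C; luminescence was read after ONE-Glo addition.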

Assay [7] in a line: qHTS assay to identify small molecule antagonists of the estrogen related receptor signaling pathway with the pleiotropic PPARgamma coactivator (PGC) from Tox21 10K library - cell viability counter screen (AID 1224840; active means well fitted cell-killing curve with a large enough effect in the repeat runs, not every such curve was filed as active; further: nearly all actives have a fitted effect of over 40% in size). In short, it runs like this:
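Viability counter screen, PGC/ERR cells: 17.5 h compound exposure at 37 C, CellTiter-Fluor fluorescence endpoint.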

Assay [8] addresses Thyrotropin receptor (Homo sapiens) (UniProt P16473). In words: qHTS assay to identify small molecule agonists of the thyroid stimulating hormone receptor (TSHR) signaling pathway (AID 1224843; calls by dose curve; further: nearly all actives have a fitted effect of over 45% in size). In short, it runs like this: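 Compounds are titrated over 15 concentrations, in triplicate, onto TSHR-HEK293 cells seeded at 800/well. Plates sit 30 min at room temperature before cAMP-d2 and anti-cAMP cryptate are added; signal is read after a further hour.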

Assay [9] can be described thus: qHTS assay to identify small molecule agonists of the hypoxia (HIF-1) signaling pathway - cell viability counter screen (AID 1224844; calls by dose curve; further: nearly all actives have a fitted effect of over 50% in size). A digest of the protocol: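 Same wells as the HIF-1 reporter screen; ME-180 cells carrying HRE-bla, 17 hr treatment at 37C; CellTiter-Glo luminescence read after 30 min at room temperature.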
Assay [10] can be described thus: qHTS assay to identify small molecule agonists of H2AX (AID 1224845; active means well fitted activation curve with a large enough effect in the signal ratio in the repeat runs, not every such curve was filed as active; the % refers to the signal ratio). In short, it runs like this: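 Wild-type CHO-K1 cells plated overnight, then exposed 3 hr at 37C to compounds at 15 concentrations (0.76% DMSO). Lysed, then HTRF anti-pH2AX(S139)-cryptate/anti-H2AX-d2 detection after 24 hr at room temperature; emissions 665 and 620 nm.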
A short description of assay [11]: qHTS assay to identify small molecule agonists of H2AX - cell viability counter screen (AID 1224847; calls by dose curve; further: top concentration of the series differs between compounds; nearly all actives have a fitted effect of over 30% in size). A digest of the protocol:
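Wild-type CHO-K1 cells (10% FBS medium) were plated overnight at 37C, exposed to compounds at 15 concentrations for 3 hr at 37C (0.76% DMSO final), and viability was read as CellTiter-Glo luminescence after 30 min at room temperature.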

The nature of assay [12]: qHTS RealTime-Glo MT Cell Viability Assay in HepG2 cells - 24 hour (AID 1224867). Further: nearly all actives have a fitted effect of over 50% in size. In short, it runs like this:
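Compound treatment began 5 h after plating HepG2 cells (600/well) with NanoLuc luciferase and prosubstrate. Plates stayed at 37 C for 40 h; luminescence was captured at six time points, 0 h through 40 h.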

Assay [13] is described as follows: qHTS RealTime-Glo MT Cell Viability Assay in HEK293 cells - 32 hour (AID 1224868). Further: nearly all actives have a fitted effect of over 50% in size. Further: potency means the concentration at half of the fitted maximal effect. A digest of the protocol:
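Quantitative high-throughput screen of the Tox21 10K library in HEK293: cells and RealTime-Glo reagents plated together, compound added at 5 h, luminescence monitored through 40 h at 37 C.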

A short description of assay [14]: A CellTox Green Cytotoxicity Assay to monitor cytotoxicity in HEK293 cells - 0 hour (AID 1224869). Further: nearly all actives have a fitted effect of over 50% in size. Further: potency means the concentration at half of the fitted maximal effect. A digest of the protocol:
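Homogeneous no-lysis format: HEK293 cell suspension mixed with CellTox Green reagent, seeded, incubated 5 h at 37 C/5% CO2, then dosed by pintool with compound in DMSO.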

Assay [15] in a line: qHTS assay to identify small molecule agonists of the hypoxia (HIF-1) signaling pathway (AID 1224846; active means well fitted activation curve with a large enough effect in the signal ratio in the repeat runs, not every such curve was filed as active; the % refers to the signal ratio). In short, it runs like this:
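In ME-180 cells bearing an HRE-bla construct, 17 h treatment with DMSO-dissolved compounds at 37C was followed by CCF4-AM loading to quantify reporter induction.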

Structures are written as SMILES. Where “and” joins values, the source holds several entries; their conditions need not be identical. Identical values can stand only once. Records with an inconclusive call do not appear. Some compounds were tested as several samples or in several runs, with calls that do not always agree. Calls of active or inactive are those of the source. Unless noted, the call rests on the fitted dose curve; in most records, active means well fitted curve in the direction sought with a large enough effect in the repeat runs; inconclusive means weak or mixed curves; inactive means no such curve, though single readings can be large; an effect the other way counts as inactive or inconclusive.

Sequence of Thyrotropin receptor (Homo sapiens) (P16473 whole entry, looked up): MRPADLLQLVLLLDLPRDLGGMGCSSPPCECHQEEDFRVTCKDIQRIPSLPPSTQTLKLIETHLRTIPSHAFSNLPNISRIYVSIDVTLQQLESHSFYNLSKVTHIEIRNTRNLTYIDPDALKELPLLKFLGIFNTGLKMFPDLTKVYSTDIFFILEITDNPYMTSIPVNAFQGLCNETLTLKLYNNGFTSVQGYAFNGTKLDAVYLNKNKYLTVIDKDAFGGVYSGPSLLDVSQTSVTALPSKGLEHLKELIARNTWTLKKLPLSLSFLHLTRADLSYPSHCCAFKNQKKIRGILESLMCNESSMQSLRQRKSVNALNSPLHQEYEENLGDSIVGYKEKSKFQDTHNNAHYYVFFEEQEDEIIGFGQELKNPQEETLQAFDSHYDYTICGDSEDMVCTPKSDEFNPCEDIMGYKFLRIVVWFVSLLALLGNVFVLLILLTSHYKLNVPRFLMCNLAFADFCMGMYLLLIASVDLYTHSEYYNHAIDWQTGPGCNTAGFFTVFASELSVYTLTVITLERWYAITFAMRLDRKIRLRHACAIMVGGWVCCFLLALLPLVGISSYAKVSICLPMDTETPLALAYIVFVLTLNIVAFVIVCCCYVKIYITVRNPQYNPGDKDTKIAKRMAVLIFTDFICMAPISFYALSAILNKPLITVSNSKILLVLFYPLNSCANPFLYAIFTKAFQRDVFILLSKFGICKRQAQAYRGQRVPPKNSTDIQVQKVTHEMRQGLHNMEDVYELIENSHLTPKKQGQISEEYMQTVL

Take `NC(=O)OCC(COC(N)=O)c1ccccc1`: the Potency result in assay [1], in assay [2], in assay [3], in assay [4], in [5] and in assay [6] was “inactive” throughout. The Potency result in assay [7], in assay [8], in assay [9], in assay [10], in assay [11] and in [13] was “inactive” in each case. The Potency result in assay [14] is “inactive”. Besides, in [12], the outcome was inactive.

Regarding `CC1=C(/C=C/C(C)=C/C=C/C(C)=C/C(=O)O)C(C)(C)CCC1`, the Potency result in [1], in assay [3], in assay [4], in [5], in [7] and in assay [10] was “inactive” throughout. For the same molecule, the Potency result in assay [11], in [13] and in assay [14] was “inactive” in each case. The Potency in [2] is 39.9 µM (active) and 27.5 µM (active); in assay [6] it was 27.3 µM (active) and 24.3 µM (active) and 10.6 µM (active). In addition, the result in [12] was inactive.

In the case of `NC(=O)N1c2ccccc2C=Cc2ccccc21`, the Potency entry in assay [1], in [2], in assay [3], in [4], in assay [5] and in assay [6] was “inactive” each time. Also, the Potency result in assay [7], in assay [9], in [10], in assay [11], in [13] and in assay [14] was “inactive” throughout. The molecule was called inactive in assay [15] and in assay [12].

In the case of `Cc1c(N(C)C)c(=O)n(-c2ccccc2)n1C`, the Potency result in [1], in assay [2], in [3], in [4], in assay [5] and in assay [6] was “inactive” throughout. For the same molecule, the Potency entry in assay [7], in [8], in assay [9], in assay [10], in [11] and in [13] was “inactive” throughout. The Potency entry in [14] was “inactive”. In addition, the molecule was called inactive in [12].

As to `CC(=O)CCC(C)C`, the Potency entry in assay [1], in [2], in assay [3], in assay [4], in [5] and in [6] was “inactive” each time. In addition, the Potency entry in assay [7], in assay [8], in assay [9], in [10], in assay [11] and in assay [13] was “inactive” each time. Further, the call in assay [15] and in assay [12] was inactive. Also, the Potency result in [14] is “inactive and 38.9 µM (active)”.

Regarding `COc1cc(C=O)ccc1O`, the Potency entry in [1], in assay [2], in [3], in assay [4], in [5] and in [6] was “inactive” in each case. For the same molecule, the Potency result in assay [7], in [8], in [10], in assay [11], in assay [13] and in assay [14] was “inactive” each time. For the same molecule, the call in [15] and in [12] was inactive.

For the molecule `Cc1c(N(C)CS(=O)(=O)O)c(=O)n(-c2ccccc2)n1C`, the Potency entry in [1], in assay [2], in [3], in assay [4], in [5] and in [6] was “inactive” each time. Also, the Potency result in assay [7], in [8], in assay [10], in [11], in assay [13] and in [14] was “inactive” throughout. Also, the molecule was classed as inactive in assay [15] and in assay [12].

As to `NCCNc1cccc2ccccc12`, the Potency in [1] was 68.5 µM (active) and inactive; in assay [13] it was 54.9 µM (active) and 53.6 µM (active) and inactive. Besides, the Potency result in [2], in [3], in [4], in assay [5], in [6] and in [7] was “inactive” each time. In addition, the Potency result in assay [9], in assay [10], in assay [11] and in [14] was “inactive” throughout. Besides, the outcome in assay [15] and in [12] was inactive.

Take `Cc1cccc(Nc2cc(Cl)nc(SCC(=O)O)n2)c1C`: the Potency entry in assay [1], in assay [2], in [3], in assay [4], in assay [5] and in assay [6] was “inactive” in each case. For the same molecule, the Potency result in assay [7], in [8], in assay [10], in [11], in assay [13] and in assay [14] was “inactive” in each case. Moreover, the molecule was called inactive in assay [12].
